This is a sample that favours compounds with a hit; in the whole collection about 18% have one here.
PLK1 PBD inh: blocks phosphopeptide binding to human PLK1 polo-box domain. P53350. Potency, µM, inactives show max response, negative = inhibition, usual class: inhibitors. hit rate 2.8% among 360,000. Plk1 PBD binding of FITC phosphopeptide, fluorescence polarization; further: series mostly up to about 57 µM; nearly all actives have a fitted effect of over 65% in size
Target sequence (P53350 whole entry, looked up, the tested form may be a part): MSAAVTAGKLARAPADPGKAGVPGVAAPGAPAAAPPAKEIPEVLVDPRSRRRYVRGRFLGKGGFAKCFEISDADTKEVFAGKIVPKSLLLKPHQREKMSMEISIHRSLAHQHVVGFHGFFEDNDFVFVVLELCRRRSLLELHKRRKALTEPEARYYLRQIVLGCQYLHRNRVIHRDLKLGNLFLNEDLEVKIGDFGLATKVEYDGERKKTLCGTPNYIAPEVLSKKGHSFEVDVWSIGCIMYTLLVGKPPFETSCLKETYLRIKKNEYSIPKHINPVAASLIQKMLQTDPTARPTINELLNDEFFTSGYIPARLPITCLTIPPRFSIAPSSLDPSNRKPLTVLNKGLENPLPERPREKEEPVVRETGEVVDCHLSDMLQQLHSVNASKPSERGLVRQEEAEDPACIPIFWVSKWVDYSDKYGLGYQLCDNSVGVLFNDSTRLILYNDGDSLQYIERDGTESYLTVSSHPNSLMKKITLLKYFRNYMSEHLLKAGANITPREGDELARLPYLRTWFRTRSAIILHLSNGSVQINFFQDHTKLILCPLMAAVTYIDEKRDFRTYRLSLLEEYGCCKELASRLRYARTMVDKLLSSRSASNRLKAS
TDP1 cell CPT: DT40-hTDP1 cell growth loss with CPT. chicken DT40 Tdp1-/-;hTDP1 cells + 20 nM CPT, ATP luminescence, 48 h. Potency, µM (titrated, usually from 46.2 µM), inactives show at the top dose activity change, negative = growth inhibition, hits mostly inhibitors. hit rate 12% among 420,000. AID 686979; further: nearly all actives have a fitted effect of over 55% in size
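Cell growth measured by CellTiter-Glo luminescence after a minimum 48 h, 37 C compound exposure with 20 nM CPT in Tdp1-knockout DT40 cells stably expressing hTDP1, seeded 400/well; qHTS titration format.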
GCN5L2 inh: blocks human GCN5L2 histone acetyltransferase | Potency, µM (series often up to 58.9 µM), for inactives: at the top dose activity change, negative = inhibition, actives largely listed as inhibitors | GCN5L2 HAT assay, ThioGlo1 CoA-SH fluorescence | hit rate 0.21% among 390,000 | Q92830
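Fluorescence readout, Ex340nm/Em540nm: ThioGlo1 (50uM final) reacts with free CoA thiol released as 20nM GCN5L2 acetylates H3(1-25) peptide (75uM) using acetyl-CoA (70uM). Compound and enzyme sat 15 min beforehand; 20 min room-temperature reaction.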
DT40 TDP1 no CPT: qHTS for Inhibitors of human tyrosyl-DNA phosphodiesterase 1 (TDP1): qHTS in cells in absence of CPT. hit rate 15% among 420,000. Potency, µM (doses to about 46.2 µM), for inactives: top-dose activity change, negative = growth inhibition, usual class: inhibitors. DT40 Tdp1-/- hTDP1 cells, no CPT, ATP luminescence, 48 h; further: nearly all actives have a fitted effect of over 55% in size
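Seeded 400 DT40-hTDP1 cells/well (vehicle DMSO, no 20 nM CPT); pinned compounds; ≥48 hr at 37 °C; CellTiter-Glo luminescence as viability measure.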
VDR inhibitor: blocks the human vitamin D receptor. P11473. VDR-SRC2-3 peptide fluorescence polarization, 2 h. Potency, µM, for the others: max response, negative = inhibition, usual class: inhibitors. hit rate 0.93% among 400,000
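The screen uses fluorescence polarization to detect compounds that interfere with recruitment of the SRC2-3 coactivator peptide to VDR; plates are read after 2 h at room temperature.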
TDP1 inh: TDP1 (human) enzyme inhibition | Q9NUW8 | recombinant TDP1, AlphaScreen DNA substrate cleavage | Potency, µM (top dose mostly 130 µM), for the others: top-dose activity change, negative = inhibition, usual class: inhibitors | hit rate 0.28% among 350,000; further: nearly all actives have a fitted effect of over 40% in size
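Compounds were preincubated with Tdp1 (1 nM final) for 15 min at room temperature before substrate (15 nM final) started a 5 min reaction; beads (10 ug/ml final) were then added for 10 min before AlphaScreen detection.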
An asterisk follows results filed as active; ? = inconclusive; . = no result given; [ ] = another dose, or the depositor's remark. The call rests on the fitted dose curve; in most records, active means well fitted curve in the direction sought with a large enough effect; inconclusive means small, poorly fitted or top-dose-only effect, or another doubt; inactive means no such curve, though single readings can be large; an effect the other way counts as inactive or inconclusive. On the % scale 0 is the no-effect control and ±100 the full control effect; potency means the concentration at half of the fitted maximal effect.

SMILES | PLK1 PBD inh | TDP1 cell CPT | GCN5L2 inh | DT40 TDP1 no CPT | VDR inhibitor | TDP1 inh
c1ccc(N(c2ccccc2)c2nc(N3CCCC3)nc(-n3ccnc3)n2)cc1 | 0% | ? | -15% | 26µM* | -1% | 0%
CC(=O)C1=C(c2ccc(Cl)c(Cl)c2)N(C(C)=O)n2c(C)nnc2S1 | . | 2.9µM* | -12% | 4.1µM* | -7% | 0%
CCOC(=O)c1ccc(NC(=O)c2cc3c(s2)CCC3)cc1 | 0% | 8% | -5% | ? | -7% | .
COc1ccc(OC)c(C=NNC(=O)NN=Cc2cc(OC)ccc2OC)c1 | 5% | ? | . | 26µM* | . | .
CC(C)(C)NS(=O)(=O)c1cc(C(=O)Nc2sccc2C#N)ccc1Cl | -2% | 16µM* | 4% | 12µM* | -4% | -12%
Cc1cc(Br)ccc1NC(=O)CNC(=O)Cn1ncc(Cl)c(Cl)c1=O | -13% | 4.1µM* | -14% | 3.7µM* | -10% | .
N=c1c2c(ncn1Cc1ccco1)Oc1c(ccc3ccccc13)C2c1ccccc1 (stereo not given) | -2% | ? | -8% | ? | 15% | 7%
Cc1nc(SCC(=O)c2cc3ccccc3oc2=O)c(C#N)c(-c2ccccc2)c1C(=O)Nc1ccccc1 | -11% | ? | -11% | 18µM* | -5% | 8%
COCCCNc1nc2c(-c3ccccc3)nnn2c2ccccc12 | . | -22% | -6% | ? | -13% | -4%
Cc1nn(-c2ccccc2)c(N2CCCC2)c1/C=N/NC(=O)c1cccc(S(=O)(=O)Nc2ccc(Cl)cc2)c1 | 0% | ? | -13% | ? | -8% | 8%
Cc1ccc(S(=O)(=O)N(CC(=O)Nc2cccc(N(C)S(C)(=O)=O)c2)c2ccc(Cl)c(Cl)c2)cc1 | -7% | 21µM* | -9% | 23µM* | 7% | 2%
Cc1noc(C)c1C(=O)Nc1nc(-c2ccc([N+](=O)[O-])cc2)cs1 | -10% | ? | 1% | ? | 4% | 4%
COc1ccc(-c2coc3c(C(=O)Nc4cccc(C(C)=O)c4)cccc23)c(C)c1 | -8% | 18µM* | . | 21µM* | . | .
CCOc1ccccc1NC(=O)Cn1c(=O)n(Cc2ccccc2)c(=O)c2cccnc21 | . | -3% | -2% | -1% | 0% | -3%
CCOc1ccc(C2c3cc(OCC)c(OCC)cc3CC(=O)N2c2ccc(C(=O)O)cc2)cc1OCC (stereo not given) | . | -13% | -6% | 3% | 6% | .
O[C@H]1CN(CC2CCCCC2)[C@@H](c2ccc(Cl)cc2)C[C@@H]1n1cc(-c2ccc(F)cc2)nn1 | 1% | ? | . | 21µM* | . | .
Cc1cccc(NC(=O)c2cc(-c3cccnc3)nc3c(C)cccc23)n1 | -8% | ? | -23% | 15µM* | 4% | 3%
CCCCCCn1c(Br)nc2c1c(=O)n(C)c(=O)n2C | ? | ? | 0% | ? | 6% | 5%
O=C(c1[nH]c(C(F)(F)F)nc1-c1ccccc1)N1CCCCC1 | 2% | 4% | . | -4% | . | .
Cc1ccccc1NC(=S)NC(=O)/C=C/c1ccco1 | 21µM* | -20% | -3% | -12% | ? | 7%
CCc1ccccc1NC(=O)Cn1nc(C)c2nn(-c3ccc(Cl)cc3)c(C)c2c1=O | . | ? | -8% | 15µM* | 1% | 5%
CCOC(=O)C1=C(CN2CCOCC2)NC(=O)NC1c1cc(C)ccc1C (stereo not given) | -6% | -21% | 2% | -20% | -6% | 3%
Cc1noc(C)c1C(=O)Nc1ccccc1N1CCOCC1 | -1% | -22% | -4% | -1% | -6% | 0%
O=C(c1ccc(C(F)(F)F)cc1)N1CCC(=O)N(C(COCc2ccccc2)Cc2ccccc2)CC1 (stereo not given) | -16% | 21µM* | -13% | 21µM* | -2% | -1%
Cc1cc(C)cc(NC(=O)C(NS(=O)(=O)c2cccc3nsnc23)c2ccccc2)c1 (stereo not given) | . | ? | -11% | ? | ? | 7%
SMILES | PLK1 PBD inh | TDP1 cell CPT | GCN5L2 inh | DT40 TDP1 no CPT | VDR inhibitor | TDP1 inh
CC(C(=O)NC1(C#N)CCCCC1)N(C)CC(=O)Nc1ccc(Cl)c(Cl)c1 (stereo not given) | -5% | ? | -4% | 18µM* | 10% | 4%
O=S(=O)(c1ccccc1)c1cccc(S(=O)(=O)N2CCCCC2)c1 | -2% | ? | -3% | ? | 1% | 6%
COc1ccc(-c2ccc3[nH]c4c(c3c2)CCN2C[C@@H]([C@H](C)OC(=O)Nc3cc(Cl)cc(Cl)c3)[C@@H](N(C)C(=O)Nc3cc(Cl)cc(Cl)c3)C[C@@H]42)cc1 | 3% | ? | . | ? | . | .
CC(C)C(=O)Nc1cccc(COc2ccc(CN(CCc3ccccc3)C(=O)OC(C)(C)C)cc2)c1 | -22% | 26µM* | . | 13µM* | 3% | .
Cc1[nH]n(-c2ccccc2)c(=S)c1C=Nc1cccc([N+](=O)[O-])c1 | 3.4µM* | ? | 10µM* | -26% | 22µM* | 6%
COC(=O)c1ccc(CNS(=O)(=O)c2ccc3ccccc3c2)cc1 | -21% | -1% | -6% | -17% | -3% | -19%
COC(=O)c1ccc2c(=O)n(CCCCCC(=O)N3CCN(c4cccc(C)c4C)CC3)c(=O)[nH]c2c1 | . | ? | 2% | ? | 17% | 5%
Cc1ccc(S(=O)(=O)N2CCCc3ccccc32)cc1C | -13% | 12µM* | -2% | 9.2µM* | -17% | .
O=C1S/C(=C/c2ccc(N3CCOCC3)o2)C(=O)N1Cc1ccc(F)cc1 | 36% | ? | 0% | ? | ? | 0%
CCC(Oc1ccc(Br)cc1Cl)C(=O)Nc1nnc(C2CC2)s1 (stereo not given) | 0% | -15% | -10% | -24% | -5% | 2%
CC(C)C(N)c1csc(Nc2ccc(S(C)(=O)=O)cc2)n1 (stereo not given) | -12% | 7% | . | 0% | . | .
CCCCOC(=O)c1ccc(NC(=O)C(=O)NCc2ccccn2)cc1 | -12% | -14% | 1% | -29% | -1% | .
CCc1nc(N2CCN(C(=O)CCCl)CC2)c2c3c(sc2n1)CCCC3 | -6% | ? | . | ? | . | .
COc1ccccc1C1CCN(c2ccc(CO)cc2[N+](=O)[O-])CC1 | -10% | ? | 1% | 16µM* | -9% | 6%
CC1(C)O[C@H]2[C@@H](O1)[C@@H](C(=O)Nc1ccccc1C(F)(F)F)O[C@@H]1OC(C)(C)O[C@@H]12 | . | ? | -9% | ? | 15% | 10%
CCn1nc(C)c(CNC(=O)c2ccc(OC3CCN(Cc4ccccn4)CC3)cc2)c1C | -4% | 6.5µM* | -8% | 2.9µM* | -6% | 3%
O=C(Nc1ccc(OCc2ccccc2)cc1)Nc1ccccc1C(=O)NCCCN1CCOCC1 | -1% | -12% | -9% | ? | 4% | 6%

Source: PubChem BioAssay (National Center for Advancing Translational Sciences (NCATS))
